We go through 14 compounds from PubChem BioAssay.

Experiment [1] has as its system Wnt5a (protein binding on small-molecule microarray). The experiment is described as follows: Wnt5a binders on small-molecule microarray, primary screen, biophysical, 635/667 nm fluorescence (AID 1142).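 Further: fluorescence read at 667 nm with signal to noise per printed feature.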 As to conditions: 635 nm fluorescence, higher = more signal.
Experiment [2] can be described thus: cell viability in Huh7 cells, primary screen, cytotoxicity control for HCV replication inhibitor project, CellTiter-Glo luminescence, basal, 48 h (AID 1143).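 Further: Huh7 hepatoma cells carrying a hepatitis C replication reporter with no stimulus; test concentration not given here.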 Particulars: Huh7 HCV replicon, higher = more signal, called active from +8 up or from −8 down.
The nature of experiment [3]: P. aeruginosa biofilm formation inhibitors, primary screen, PAO1 strain, BacTiter-Glo luminescence, LB-PBS (AID 1144). As to conditions: 12 h, higher = more signal.
Experiment [4] in a line: CREB reporter modulators without forskolin, primary screen, cell-based, PC12, CRE-LacZ reporter, unstimulated (AID 1145). As to conditions: no forskolin, luminescence, 4.5 h, higher = more signal, called active from +8 up or from −8 down.
The nature of experiment [5]: CREB reporter modulators under forskolin, primary screen, cell-based, PC12, CRE-LacZ reporter, forskolin-stimulated (AID 1146).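 Further: PC12 cells with 6xCRE LacZ reporter stimulated by forskolin 10 µM; beta-galactosidase reporter signal reflecting CREB driven transcription.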 As to conditions: luminescence, 4.5 h, higher = more signal, called active from +8 up or from −8 down.
Experiment [6] has as its target Streptavidin (Streptomyces avidinii) (UniProt P22629). Put plainly: streptavidin binders on small-molecule microarray, primary screen, artefact control for SMM compound annotation, biophysical, 635/667 nm fluorescence (AID 1147).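 Further: signal reflects streptavidin binding to arrayed compounds as a control protein.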 As to conditions: streptavidin binding, higher = more signal.
Experiment [7] is described as follows: small-molecule binders of probe aInhba, primary screen, biochemical, small-molecule microarray, 635/667 nm fluorescence (AID 1148).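 Further: score merges 667nm spot fluorescence with signal-to-noise for antibody binding to printed compounds.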 As to conditions: higher = more signal.
The target of experiment [8] is Torsin-1A (Homo sapiens) (UniProt O14656). Put plainly: torsin A binders from cell lysate, primary screen, small-molecule microarray, wild-type, 635/667 nm (AID 1149). As to conditions: COS7 hTOR1A-WT lysate, 635 nm fluorescence, higher = more signal.
Chain of Torsin-1A (Homo sapiens) (O14656 whole entry, looked up): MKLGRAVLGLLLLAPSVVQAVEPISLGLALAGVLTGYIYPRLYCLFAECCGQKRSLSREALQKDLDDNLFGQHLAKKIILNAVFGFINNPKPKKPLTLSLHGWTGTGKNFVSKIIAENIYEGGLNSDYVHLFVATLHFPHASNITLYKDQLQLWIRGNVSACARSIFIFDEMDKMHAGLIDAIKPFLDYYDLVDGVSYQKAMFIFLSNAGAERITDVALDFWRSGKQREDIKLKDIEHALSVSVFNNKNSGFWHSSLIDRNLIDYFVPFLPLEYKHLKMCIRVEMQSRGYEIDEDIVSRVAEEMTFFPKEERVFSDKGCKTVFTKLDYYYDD
The target is the same in experiment [9]. The experiment is described as follows: small-molecule binders of mutant TOR1A in lysate, primary screen, cell lysate, small-molecule microarray, COS7 lysate, 635/667 nm fluorescence (AID 1150).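 Further: score pools 667 nm emission and signal to noise measuring lysate protein binding.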 Particulars: COS7 hTOR1A mutant lysate, 635 nm fluorescence, higher = more signal.
Experiment [10] concerns Sonic hedgehog protein (Shh). Put plainly: small-molecule binders of Shh protein, primary screen, biochemical, small-molecule microarray, 635/667 nm fluorescence (AID 1151).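 Further: Shh protein binding to compounds spotted on small-molecule microarray slides; score combines spot fluorescence intensity with signal-to-noise across triplicate slides.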 As to conditions: small-molecule microarray binding, 635 nm fluorescence; higher = more signal.

Structures are written as SMILES. Active and inactive are the calls of the source. Unless noted, how the calls were made is not given here.

Chain of Streptavidin (Streptomyces avidinii) (P22629 whole entry, looked up): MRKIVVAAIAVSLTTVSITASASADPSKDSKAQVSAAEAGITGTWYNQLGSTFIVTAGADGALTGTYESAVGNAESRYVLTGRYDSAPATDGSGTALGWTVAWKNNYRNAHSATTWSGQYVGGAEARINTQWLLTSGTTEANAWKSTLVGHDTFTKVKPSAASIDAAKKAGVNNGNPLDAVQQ

For `CC(=O)NCCCC[C@@H]1NC(=O)[C@H]2C[C@@H](C(=O)NCCCCCN)[C@@H](c3cccc(OCCO)c3)N2C1=O`, the composite z-score in [1] was 0.292; in experiment [6], 0.688; in [7], -0.102; with Torsin-1A (Homo sapiens) [8] it was 0.455; with Torsin-1A (Homo sapiens) [9], 0.0709; in experiment [10], -0.0725. In addition, the z-score in experiment [2] is -0.532 (inactive); in experiment [3], 0.00194 (inactive); in experiment [4], -0.675 (inactive); in [5], -1.44 (inactive).

As to `O=C1C2C=CC(C(O)c3cccc4ccccc34)N(Nc3ccccc3)C2C(=O)N1c1ccccc1` (stereo not given), the composite z-score in [1] worked out at 0.336; in experiment [6], 0.595; in experiment [7], 0.0705; in the experiment with Torsin-1A (Homo sapiens) [8] it was 0.327; in the experiment with Torsin-1A (Homo sapiens) [9], 0.463; in experiment [10], 0.296. The z-score is -1.3 (inactive) in [2], -1.46 (inactive) in [3], 0.429 (inactive) in experiment [4] and -0.637 (inactive) in [5].

As for `COC(=O)c1c(CC[C@@H](CO)NC(=O)N[C@@H](C)Cn2cc(C3(O)CCCC3)nn2)oc(C(C)=O)c1C(=O)OC`, the composite z-score is -0.22 in [1]; 0.0648 in experiment [6]; 0.117 in experiment [7]; 0.862 with Torsin-1A (Homo sapiens) [8]; 0.277 in the experiment with Torsin-1A (Homo sapiens) [9]; 2.16 in experiment [10]. For the same compound, the z-score in experiment [2] is -2.75 (inactive); in [3] it was -0.0355 (inactive); in [4] it was 0.861 (inactive); in [5] it was -0.144 (inactive).

As to `Cc1ccc(S[C@]2(C(=O)O)CC(=O)N(C3CCCCC3)[C@@H]2c2ccc(CO)cc2)cc1`, the composite z-score in [1] is 0.219; in experiment [6], 1.28; in experiment [7] it was 0.112; with Torsin-1A (Homo sapiens) [8], -0.284; in the experiment with Torsin-1A (Homo sapiens) [9], -0.249; in experiment [10] it was -0.265. Also, the z-score in experiment [2] is -0.0359 (inactive); in [3], -0.78 (inactive); in experiment [4], -0.116 (inactive); in experiment [5], -0.337 (inactive).

Turning to `COc1cc2c(cc1OC)CN(C(=O)[C@@H]1[C@H]3C(=O)O[C@H](c4ccccc4)[C@H](c4ccccc4)N3[C@H](c3ccc(O)cc3)[C@@]13C(=O)Nc1ccc(C#CCNC(N)=O)cc13)CC2`, the composite z-score in [1] was 0.147; in [6], 0.239; in [7], -0.101; in the experiment with Torsin-1A (Homo sapiens) [8] it was -0.0899; with Torsin-1A (Homo sapiens) [9], -0.0351; in [10], 0.946. The z-score is 0.311 (inactive) in experiment [2], 0.347 (inactive) in experiment [3], 0.182 (inactive) in experiment [4] and 0.445 (inactive) in experiment [5].

Take `COCCOC(=O)N1C(=O)[C@@]2(c3cc(C#CCCO)ccc31)[C@H](C(=O)NC[C@H](O)c1ccccc1)[C@H]1C(=O)O[C@H](c3ccccc3)[C@H](c3ccccc3)N1[C@@H]2c1ccccc1OCCO`: the composite z-score in experiment [1] was 0.524; in experiment [6], 0.562; in [7], 0.413; with Torsin-1A (Homo sapiens) [8], 1.19; in the experiment with Torsin-1A (Homo sapiens) [9], 0.597; in [10], 1.35. Further, the z-score was -1.34 (inactive) in [2], 1.59 (inactive) in experiment [3], -0.0607 (inactive) in [4] and 0.172 (inactive) in [5].

With `CC(C)c1ccc(NN2C(C(O)c3ccccn3)C=CC3C(=O)N(c4ccccc4)C(=O)C32)cc1` (stereo not given), the composite z-score was found to be 1.01 in [1]; 0.608 in experiment [6]; 0.46 in experiment [7]; 1.55 in the experiment with Torsin-1A (Homo sapiens) [8]; 2.09 with Torsin-1A (Homo sapiens) [9]; 1.98 in experiment [10]. In addition, the z-score in experiment [2] was 0.0489 (inactive); in [3], -0.997 (inactive); in experiment [4] it was 0.0501 (inactive); in [5], 0.792 (inactive).

Turning to `CC(C)NC(=O)[C@@H]1c2ccccc2C(=O)N(Cc2cc(C(F)(F)F)cc(C(F)(F)F)c2)[C@H]1c1ccc(CO)cc1`, the composite z-score in experiment [1] came out at 0.133; in experiment [6], 0.0544; in experiment [7], 0.136; in the experiment with Torsin-1A (Homo sapiens) [8] it was 0.275; with Torsin-1A (Homo sapiens) [9] it was 0.0913; in experiment [10] it was 0.646. In addition, the z-score in experiment [2] is 0.0274 (inactive); in experiment [3], 0.71 (inactive); in experiment [4] it was 0.0279 (inactive); in experiment [5], 0.296 (inactive).

Turning to `O=C1c2ccccc2C(=O)C2CC([C@H]3Oc4ccccc4S(=O)(=O)N4CCC[C@@H]34)=CCC12` (stereo not given in full), the composite z-score is -0.0428 in experiment [1]; 0.161 in experiment [6]; -0.0471 in [7]; 0.208 with Torsin-1A (Homo sapiens) [8]; 0.402 with Torsin-1A (Homo sapiens) [9]; -0.133 in experiment [10]. The z-score is -3.06 (inactive) in experiment [2], 0.618 (inactive) in experiment [3], 6.12 (inactive) in experiment [4] and -1.59 (inactive) in [5].

With `COC(=O)[C@@]1(Cc2ccc(OC)cc2)[C@H]2c3cc(C(=O)N(C)C)n(CCF)c3C[C@H]2CN1C(=O)c1ccccc1`, the composite z-score in experiment [1] is 0.17; in [6], 2.2; in experiment [7], 0.515; with Torsin-1A (Homo sapiens) [8], 0.3; in the experiment with Torsin-1A (Homo sapiens) [9], 0.541; in experiment [10], -0.379. The z-score was -2.15 (inactive) in [2], 0.475 (inactive) in experiment [3], 1.35 (inactive) in experiment [4] and -0.715 (inactive) in experiment [5].

For `[N-]=[N+]=NCc1ccccc1[C@H]1OC(c2ccc(OCCCO)cc2)=N[C@@]1(Cc1ccccc1N=[N+]=[N-])C(=O)N1CCCCC1`, the composite z-score in [1] amounted to 0.163; in experiment [6], 1.31; in experiment [7], 0.277; in the experiment with Torsin-1A (Homo sapiens) [8], 0.84; with Torsin-1A (Homo sapiens) [9], 0.89; in experiment [10] it was 0.419. In addition, the z-score in [2] was -3.39 (inactive); in [3], -0.567 (inactive); in experiment [4] it was 0.236 (inactive); in experiment [5] it was -1.04 (inactive).

With `CN(C)CCCC[C@@H]1NC(=O)[C@H]2C[C@@H](C(=O)NCCCCCCNC(=O)CS)[C@@H](c3ccc(O)cc3)N2C1=O`, the composite z-score is -0.261 in experiment [1]; -1.05 in [6]; -0.224 in experiment [7]; 1.13 in the experiment with Torsin-1A (Homo sapiens) [8]; 0.753 with Torsin-1A (Homo sapiens) [9]; 1.92 in [10]. Also, the z-score in experiment [2] was -0.898 (inactive); in [3] it was -0.113 (inactive); in experiment [4], -1.21 (inactive); in experiment [5] it was -0.887 (inactive).

In the case of `C=CCNC(=O)[C@@H]1[C@H]2C(=O)O[C@H](c3ccccc3)[C@H](c3ccccc3)N2[C@H](c2ccc(O)cc2)[C@@]12C(=O)Nc1ccc(C#CCCO)cc12`, the composite z-score in experiment [1] was 0.177; in experiment [6], -0.955; in [7], -0.153; with Torsin-1A (Homo sapiens) [8] it was -1.05; in the experiment with Torsin-1A (Homo sapiens) [9], -0.106; in experiment [10] it was -0.736. Further, the z-score was -2.21 (inactive) in experiment [2], -0.661 (inactive) in experiment [3], 0.0384 (inactive) in experiment [4] and -0.612 (inactive) in experiment [5].

Turning to `CC(C)NC(=O)[C@@]1(Cc2ccccc2I)c2ccccc2C(=O)N(Cc2ccccc2C(F)(F)F)[C@H]1c1ccc(CO)cc1`, the composite z-score in [1] was 0.0851; in experiment [6], -0.503; in [7] it was 0.225; with Torsin-1A (Homo sapiens) [8] it was -0.158; with Torsin-1A (Homo sapiens) [9], 0.644; in experiment [10] it was 0.66. The z-score in experiment [2] was -1.7 (inactive); in experiment [3], 0.358 (inactive); in experiment [4] it was 0.856 (inactive); in experiment [5] it was -0.151 (inactive).
